Measurements as given in PubChem BioAssay AID1159580 (chemical genetic matrix, 2015).
About 2,000 (36%) of roughly 5,500 compounds were called active. Not shown: some 18% with an inconclusive outcome. No stated cut-off is given here; in the data, active means normalized growth mostly below about 0.91 (no sharp cut-off); inconclusive means no clear call, values can overlap the other calls; inactive means mostly above about 0.92. The list shows a part of the results.

Assay: chemical genetic growth profiling, strain panel (AID 1159580);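 further: tested at 20 µM; growth read once vehicle control cultures reached saturation at 30 °C; 1 = growth at the plate median or of vehicle wells; lower values mean less growth of the strain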
Details: S. cerevisiae deletion strains, growth OD
[1] = locus YAL021C, strain ccr4, hits give low values
[2] = locus YAL026C, strain drs2, hits give low values
[3] = locus YAL030W, strain snc1, hits give low values
[4] = locus YBL061C, strain skt5, hits give low values
[5] = locus YBR009C, strain hhf1, hits give low values
[6] = locus YBR023C, strain chs3, hits give low values
[7] = locus YBR171W, strain sec66, hits give low values
[8] = locus YBR231C, strain swc5, hits give low values
[9] = locus YBR279W, strain paf1, hits give low values
[10] = locus YCL011C, strain gbp2, hits give low values
[11] = locus YCL016C, strain dcc1, hits give low values
[12] = locus YCL061C, strain MRC1, hits give low values
[13] = locus YCL069W, strain vba3, hits give low values
[14] = locus YCR088W, strain abp1, hits give low values
[15] = locus YDL005C, strain med2, hits give low values
[16] = locus YDL040C, strain nat1, hits give low values
[17] = locus YDR001C, strain nth1, hits give low values
[18] = locus YDR069C, strain doa4, hits give low values
[19] = locus YDR137W, strain rgp1, hits give low values
[20] = locus YDR159W, strain sac3, hits give low values
[21] = locus YDR297W, strain sur2, hits give low values
[22] = locus YDR334W, strain swr1, hits give low values
[23] = locus YDR335W, strain msn5, hits give low values
[24] = locus YDR392W, strain spt3, hits give low values
[25] = locus YEL003W, strain gim4, hits give low values
[26] = locus YEL037C, strain rad23, hits give low values
[27] = locus YEL061C, strain CIN8 (second series), hits give low values
[28] = locus YER015W, strain faa2, hits give low values
[29] = locus YER016W, strain bim1, hits give low values
[30] = locus YER111C, strain swi4, hits give low values
[31] = locus YER155C, strain BEM2 (second series), hits give low values
[32] = locus YFR010W, strain ubp6, hits give low values
[33] = locus YGL167C, strain pmr1, hits give low values
[34] = locus YGL173C, strain kem1, hits give low values
[35] = locus YGL227W, strain vid30, hits give low values
[36] = locus YGL240W, strain doc1, hits give low values
[37] = locus YGL253W, strain hxk2, hits give low values
[38] = locus YHR013C, strain ard1, hits give low values
[39] = locus YHR027C, strain rpn1, hits give low values
[40] = locus YHR030C, strain SLT2, hits give low values
[41] = locus YHR079C, strain IRE1, hits give low values
[42] = locus YHR142W, strain chs7, hits give low values
[43] = locus YJL092W, strain hpr5, hits give low values
[44] = locus YJL095W, strain BCK1 (second series), hits give low values
[45] = locus YJL095W, strain BCK1, hits give low values
[46] = locus YJL115W, strain asf1, hits give low values
[47] = locus YJL129C, strain trk1, hits give low values
[48] = locus YJL154C, strain vps35, hits give low values
[49] = locus YJL164C, strain tpk1, hits give low values
[50] = locus YJL166W, strain qcr8, hits give low values
[51] = locus YJR066W, strain TOR1, hits give low values
[52] = locus YKL160W, strain elf1, hits give low values
[53] = locus YKR026C, strain gcn3, hits give low values
[54] = locus YKR091W, strain srl3, hits give low values
[55] = locus YLL001W, strain dnm1, hits give low values
[56] = locus YLL026W, hits give low values
[57] = locus YLL041C, strain sdh2, hits give low values
[58] = locus YLR027C, strain aat2, hits give low values
[59] = locus YLR113W, strain HOG1, hits give low values
[60] = locus YLR221C, strain rsa3, hits give low values
[61] = locus YLR258W, strain gsy2, hits give low values
[62] = locus YLR262C, strain YPT6 (second series), hits give low values
[63] = locus YLR320W, strain mms22, hits give low values
[64] = locus YLR342W, strain FKS1, hits give low values
[65] = locus YLR357W, strain rsc2, hits give low values
[66] = locus YLR370C, strain arc18, hits give low values
[67] = locus YLR384C, strain iki3, hits give low values
[68] = locus YML120C, strain ndi1, hits give low values
[69] = locus YMR058W, strain fet3, hits give low values
[70] = locus YMR125W, strain sto1, hits give low values
[71] = locus YMR129W, hits give low values
[72] = locus YMR205C, strain PFK2, hits give low values
[73] = locus YMR231W, strain pep5, hits give low values
[74] = locus YNL071W, strain lat1, hits give low values
[75] = locus YNL183C, strain NPR1, hits give low values
[76] = locus YNL209W, strain ssb2, hits give low values
[77] = locus YNL248C, strain rpa49, hits give low values
[78] = locus YNL322C, strain KRE1 (second series), hits give low values
[79] = locus YNR049C, strain mso1, hits give low values
[80] = locus YOR001W, strain rrp6, hits give low values
[81] = locus YOR070C, strain gyp1, hits give low values
[82] = locus YOR080W, strain dia2, hits give low values
[83] = locus YOR083W, strain WHI5, hits give low values
[84] = locus YOR106W, strain vam3, hits give low values
[85] = locus YOR231W, strain MKK1, hits give low values
[86] = locus YOR265W, strain rbl2, hits give low values
[87] = locus YOR270C, strain vph1, hits give low values
[88] = locus YOR290C, strain snf2, hits give low values
[89] = locus YPL051W, strain arl3, hits give low values
[90] = locus YPL078C, strain atp4, hits give low values
[91] = locus YPL106C, strain sse1, hits give low values
[92] = locus YPL240C, strain hsp82, hits give low values
[93] = locus YPL256C, strain CLN2, hits give low values

Measured: normalized growth

COC1=CC(=O)C(C(=O)c2ccccc2)=CC1=O
inactive: [1] 1.01 | [2] 0.992 | [3] 0.993 | [4] 1.01 | [5] 0.977 | [6] 0.988 | [7] 0.978 | [8] 0.972 | [9] 0.991 | [10] 0.971 | [11] 0.977 | [12] 0.978 | [13] 0.996 | [14] 0.987 | [15] 0.966 | [16] 0.981 | [17] 0.964 | [18] 0.965 | [19] 0.938 | [20] 0.949 | locus YDR195W, strain ref2 0.964 | [21] 0.967 | [22] 0.96 | [23] 0.97 | [24] 0.98 | [25] 0.976 | [26] 0.986 | [27] 0.98 | [28] 0.98 | [29] 0.974 | [30] 0.973 | [31] 0.975 | [32] 0.993 | [33] 0.975 | [34] 1 | [35] 0.986 | [36] 0.955 | [37] 0.987 | [38] 0.967 | [39] 0.966 | [40] 1.02 | [41] 1.02 | [42] 0.996 | [43] 0.968 | [44] 0.971 | [45] 1.02 | [46] 0.956 | [47] 0.941 | [48] 0.974 | [49] 0.988 | [50] 1.01 | [51] 0.94 | [52] 0.991 | [53] 0.993 | [54] 0.97 | [55] 0.972 | [56] 1 | [57] 0.98 | [58] 0.976 | [59] 1.02 | [60] 0.988 | [61] 0.997 | [62] 0.975 | [63] 0.981 | [64] 0.983 | [65] 0.946 | [66] 0.959 | [67] 0.979 | [68] 1 | [69] 0.966 | [70] 0.987 | [71] 1 | [72] 1 | [73] 0.991 | [74] 0.985 | [75] 0.969 | [76] 0.977 | [77] 0.992 | [78] 0.965 | [79] 0.964 | [80] 0.975 | [81] 0.977 | [82] 1 | [83] 0.991 | [84] 0.992 | [85] 1.04 | [86] 0.986 | [87] 1.01 | [88] 0.965 | [89] 0.984 | [90] 0.975 | [91] 0.927 | [92] 0.977 | [93] 1.04

COC1=CC(=O)C(O)=C/C1=C\C=C\c1ccccc1
active: [1] 0.0637 | [2] 0.0627 | [3] 0.0587 | [4] 0.0684 | [5] 0.0623 | [6] 0.075 | [7] 0.0792 | [8] 0.0663 | [9] 0.068 | [10] 0.0594 | [11] 0.0807 | [12] 0.0651 | [13] 0.064 | [14] 0.0619 | [15] 0.0757 | [16] 0.244 | [17] 0.0607 | [18] 0.068 | [19] 0.292 | [20] 0.166 | locus YDR195W, strain ref2 0.115 | [21] 0.0591 | [22] 0.0652 | [23] 0.0631 | [24] 0.0929 | [25] 0.0583 | [26] 0.0597 | [27] 0.064 | [28] 0.0626 | [29] 0.0792 | [30] 0.076 | [31] 0.0935 | [32] 0.0686 | [33] 0.0977 | [34] 0.0694 | [35] 0.0665 | [36] 0.0868 | [37] 0.0562 | [38] 0.205 | [39] 0.064 | [40] 0.114 | [41] 0.111 | [42] 0.0751 | [43] 0.0609 | [44] 0.0603 | [45] 0.104 | [46] 0.0766 | [47] 0.0861 | [48] 0.0623 | [49] 0.0609 | [50] 0.0637 | locus YJL187C, strain SWE1, hits give low values 0.0601 | [51] -0.00301 | [52] 0.073 | [53] 0.0653 | [54] 0.0623 | [55] 0.0646 | [56] 0.0594 | [57] 0.0594 | [58] 0.0574 | [59] 0.173 | [60] 0.0618 | [61] 0.0601 | [62] 0.0834 | [63] 0.0845 | [64] 0.0656 | [65] 0.127 | [66] 0.0611 | [67] 0.0607 | [68] 0.0568 | [69] 0.0632 | [70] 0.0692 | [71] 0.0614 | [72] 0.088 | [73] 0.068 | [74] 0.0619 | [75] -0.000893 | [76] 0.0644 | [77] 0.0693 | [78] 0.068 | [79] 0.0603 | [80] 0.069 | [81] 0.0623 | [82] 0.0977 | [83] 0.0654 | [84] 0.0683 | [85] 0.109 | [86] 0.0614 | [87] 0.0968 | [88] 0.0813 | [89] 0.0697 | [90] 0.0641 | [91] 0.102 | [92] 0.0581 | [93] 0.131
